Experimental data: PubChem BioAssay (NCI)
About 83,000 compounds went through this panel and 20% of them were active in at least one assay; those are over-represented in the sample as a whole.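 For each line, cells grew in 96-well plates with the test compound present at a single concentration for 48 hours.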 Calls of active or inactive are those of the source. How the source made its calls: active means growth percent below 10; inactive means the rest.

Columns and labels:
Experiment in all cases: NCI-60 one-dose screen, 48 h (100 = growth as untreated, 0 = no growth, -100 = all killed)
Settings in all cases: 10 µM unless noted
[1] = system: T-47D breast
[2] = system: BT-549 breast
[3] = system: MDA-MB-435 melanoma
[4] = system: SW-620 colon
[5] = system: MCF7 breast
[6] = system: HCT-116 colon
[7] = system: HCC-2998 colon
[8] = system: KM12 colon

Measured: growth

CCCn1cnc2c(c1=N)C(c1ccc(Cl)cc1)c1sc3c(C)cccc3c1O2 (stereo unspecified)
inactive: [1] 45.9% | [2] 18% | [4] 25.8% | [5] 17.4% | [7] 15.3% | [8] 10.9%
active: [3] -40% | [6] 9.34%

C[C@H]1c2[nH]c3ccccc3c2C[C@H]2C(=O)N(CCCCCCC(=O)NO)CC(=O)N21
inactive: [1] 61% | [2] 96.5% | [3] 84% | [4] 80.5% | [5] 70.8% | [6] 72.8% | [7] 114% | [8] 84.1%

Cc1nn(-c2ccccc2)c2ncnc(N/N=C/c3cccc(O)c3)c12
inactive: [1] 17.8% | [2] 46.8% | [4] 34% | [5] 17.8% | [6] 24% | [7] 72.6% | [8] 29.3%
active: [3] 3.94%

NC(N)=Nc1ccc(Oc2cccc(NC(N)=Nc3ccc(Br)cc3)c2)cn1
inactive: [1] 37.8% | [2] 99.2% | [3] 72.7% | [4] 76% | [5] 10.8% | [6] 69.2% | [7] 79.3% | [8] 66.5%

CN1c2ccccc2Sc2cc(C=C(C#N)C#N)ccc21
inactive: [1] 92.6% | [2] 110% | [3] 103% | [4] 90.9% | [5] 54.6% | [6] 105% | [7] 97.3% | [8] 103%

CCOc1ccc(C(=O)Nc2ncc(Cc3ccc(F)cc3)s2)cc1
inactive: [1] 34.1% | [2] 57.1% | [4] 26.1% | [5] 19.1% | [6] 13.2% | [7] 15.5% | [8] 16.7%
active: [3] -16.1%

NC(=O)c1cccc(C#CCNC[C@H]2C[C@@H](n3ccc4c(Cl)ncnc43)[C@H](O)[C@@H]2O)c1
inactive: [1] 96.6% | [2] 102% | [4] 104% | [5] 96.5% | [6] 104% | [7] 107% | [8] 106%
active: [3] -89.6%

COc1cc(-c2nnc(SCc3ccc(O)c4ncccc34)n2-c2ccccc2)cc(OC)c1OC
active: [1] -0.917% | [5] 2.01% | [6] 5.72%
inactive: [2] 12.8% | [3] 10.8% | [4] 10.3% | [7] 22.1% | [8] 14%

O=C(c1ccc(Cl)cc1)C1[C@H](c2ccc(Cl)cc2)[C@@H](c2ccccc2)NC12C(=O)Nc1ccccc12 (stereo partly specified)
inactive: [1] 40.1% | [2] 96.1% | [3] 49.1% | [4] 54% | [5] 13.2% | [6] 26.1% | [7] 34.5% | [8] 30.7%

COc1cc2nc(Cl)nc(Nc3cccc(C4=Nc5c(N)nc(N)nc5NC(c5ccc(Br)cc5)C4)c3)c2cc1OC (stereo unspecified)
inactive: [1] 85.1% | [2] 87.8% | [3] 47.4% | [4] 46.5% | [5] 39.3% | [7] 41.5% | [8] 24.3%
active: [6] -10.5%

NC(=O)c1c(NC(=O)c2ccccc2C(F)(F)F)sc2c1CCC(=O)C2
inactive: [1] 14.1% | [2] 14.7% | [3] 14.7% | [4] 19% | [7] 33.3%
active: [5] 5.93% | [6] 9.24% | [8] 9.45%

CNC(=O)c1cc(-c2ccc(NC(=S)Nc3cc(C(F)(F)F)cc(C(F)(F)F)c3)cc2)nc2cccnc12
inactive: [1] 85.1% | [3] 94.9% | [4] 98.1% | [5] 59.6% | [6] 99% | [7] 122% | [8] 98.6%

COc1ccc(C2c3sc4c(C)cccc4c3Oc3nc(CC(=O)Nc4ccccc4)[nH]c(=O)c32)cc1 (stereo unspecified)
inactive: [1] 84.4% | [3] 33.7% | [4] 74.9% | [5] 55.6% | [6] 73.6% | [7] 93.8% | [8] 92.7%

CC(=O)Nc1cccc(Nc2nc(N[C@@H](C)c3ccccc3)c3ccccc3n2)c1
active: [3] -48.9% | [5] 8.63% | [6] 6.47% | [7] -6.49%
inactive: [1] 58.4% | [4] 20.4% | [8] 22.9%

NC/C(=C/F)COc1ccc2nc(NCc3cccnc3)oc2c1
inactive: [1] 103% | [3] 102% | [4] 96.7% | [5] 89.3% | [6] 96.4% | [7] 117% | [8] 103%

Nn1c(N/N=C/c2nc3ccccc3s2)n[nH]c1=S
inactive: [1] 108% | [3] 110% | [4] 105% | [5] 93.7% | [6] 107% | [7] 123% | [8] 102%

Cc1cc(S(=O)(=O)N(C)C)cc(NCC(=O)NC(=O)NCC(C)C)c1C
inactive: [1] 110% | [3] 98.8% | [4] 98.4% | [5] 94.8% | [6] 100% | [7] 120% | [8] 102%

O=C(Nc1ccc2c(ccn2Cc2ccccn2)c1)c1cnccn1
inactive: [1] 101% | [3] 100% | [4] 93.7% | [5] 98.1% | [6] 100% | [7] 115% | [8] 100%

C=C(C)[C@@H]1CC[C@]2(COCCCNCCC#N)CC[C@]3(C)[C@H](CC[C@@H]4[C@@]5(C)CC[C@H](OCCCNCCC#N)C(C)(C)[C@@H]5CC[C@]43C)[C@@H]12
inactive: [1] 53.3% | [3] 56.4% | [4] 64.7% | [5] 32.5% | [6] 24.7% | [7] 31.8% | [8] 64.4%

C=C(C)[C@@H]1CC[C@]2(COC)CC[C@]3(C)[C@H](CC[C@@H]4[C@@]5(C)CCCNC(C)(C)[C@@H]5CC[C@]43C)[C@@H]12
active: [4] -57.6% | [5] 7.62% | [6] -29.1% | [7] -29.1%
inactive: [1] 54.1% | [3] 10.4% | [8] 38.1%

C=C(C)[C@@H]1CC[C@]2(COP(=O)(OCC)OCC)CC[C@]3(C)[C@H](CC[C@@H]4[C@@]5(C)CCCNC(C)(C)[C@@H]5CC[C@]43C)[C@@H]12
active: [6] -68.8% | [7] -27.4%
inactive: [1] 59.1% | [3] 36.5% | [4] 15.3% | [5] 13.8% | [8] 55.7%

CC(C)(O)c1cncc(-c2ccc3ncnc(NCc4ccccc4)c3c2)c1
inactive: [1] 64.2% | [3] 92.3% | [4] 98.9% | [5] 58.5% | [6] 97.8% | [7] 92.8% | [8] 101%

C[C@@H](Nc1ncnc2ccc(-c3cnc(Cl)c(NS(C)(=O)=O)c3)cc12)c1ccccc1
active: [1] 9.4%
inactive: [3] 60.9% | [4] 67.7% | [5] 21.3% | [6] 61% | [7] 70.6% | [8] 89.3%

Nc1nc(Nc2ccccc2SSc2ccccc2Nc2nc(N)nc(-c3cccc(Br)c3)n2)nc(-c2cccc(Br)c2)n1
inactive: [1] 62.6% | [3] 93.9% | [4] 98.5% | [5] 69.2% | [6] 47.8% | [7] 120% | [8] 23.6%

COc1cc(-c2nn(C(C)(C)C)cc2-c2ccnc(NCCCNS(=O)(=O)c3ccc(C)cc3)n2)ccc1Cl
inactive: [1] 84.6% | [3] 92.2% | [4] 93.7% | [5] 79.8% | [6] 67.4% | [7] 115% | [8] 94%

CCCn1cnc2c(c1=N)C(c1ccc(Cl)cc1)c1sc3c(CC)cccc3c1O2 (stereo unspecified)
active: [3] -35.4%
inactive: [2] 41.3% | [4] 25.5% | [5] 17% | [6] 12.1% | [7] 17.8% | [8] 15.6%

COc1cc(-c2nn(C(C)(C)C)cc2-c2ccnc(NCCCNS(=O)(=O)c3ccc(Cl)cc3)n2)ccc1Cl
inactive: [1] 64.2% | [3] 72.2% | [4] 91.1% | [5] 52.2% | [6] 39% | [7] 108% | [8] 68.8%

COc1ccc(/C(N)=N/C(N)=N/c2nc3ccccc3s2)cc1
inactive: [1] 80.4% | [3] 20.3% | [4] 65.4% | [5] 71.2% | [6] 79.6% | [7] 91.9%
active: [8] -11.5%

O=C(Nc1ccc(N=Cc2c(O)[nH]c3ccccc23)cc1)Nc1nccs1
inactive: [1] 41.2% | [4] 21.4% | [5] 22.7% | [6] 27% | [7] 73.9% | [8] 59.2%
active: [3] -52.7%

C[C@@H](Nc1c(C#N)cnc2ccc(-c3cnc(Cl)c(NS(C)(=O)=O)c3)cc12)c1ccccc1
inactive: [7] 16.7% | [8] 15.1%
active: [1] 0.239% | [3] 8.87% | [4] 9.39% | [5] 6.51% | [6] 4.05%
